The structures appear in SMILES notation. This is part of a sample that, as a whole, favours compounds with a hit. Of some 83,000 tested, about 20% had one in any assay.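 Activity criterion: percent growth below 10, measured after cells in 96-well plates were exposed to a single compound concentration for 48 hours.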 Unmarked numbers belong to inactive results. Activity calls are given as the source filed them.

For this experiment, the system named is HCT-15 colon. The experiment in a line: NCI-60 one-dose screen, 48 h (100 = growth as untreated, 0 = no growth, -100 = all killed). Particulars: 10 µM unless noted. The protocol: Growth inhibition of the HCT-15 human tumor cell line is measured as a screen for anti-cancer activity. Cells are grown in 96 well plates and exposed to the test compound for 48 hours. Compounds are tested at a single concentration, which is 10^-5 M for most compounds. The reported endpoint is percent growth (GI% or GIPRCNT), where numbers from 0 - 100% represent growth inhibition, and numbers from -100% - 0 represent cell death. For example, a value of 40 represents 60% growth inhibition. A value of 0 means no net growth occurred over the course of the experiment. A value of -40 indicates 40% of cells at the beginning of the experiment died by the end of the experiment. A value of -100 means all cells are dead at the end of the experiment.
NCI-60 Human Tumor Cell Lines Screen was performed using the standard one-dose NCI protocol, which is described in more detail at https://dtp.cancer.gov/discovery_development/nci-60/default.htm.
Compounds with GIPRCNT values below 10 were considered active. Activity score was based on GIPRCNT using the following formula: […]
Score is 0 for GIPRCNT values of 100 or above, 50 for GIPRCNT values of 0, and 100 for GIPRCNT values of -100.
`CC1(C)CC[C@]23CC[C@]4(C)[C@H](CC[C@@H]5[C@@]6(C)C/C(=C/c7cccnc7)C(=O)C(C)(C)[C@@H]6CC[C@]54C)[C@H]2[C@H]1OC3=O`: the growth was 42.7% [100 µM].
Then `CCN(CC)CCCC(C)Nc1c2ccc(C)cc2nc2ccc(OC)cc12` (stereo not given), with 18.2%.
For `CCC(C)[C@H](NC(=O)NC(=O)NC(=O)CI)C(=O)OC` (stereo not given in full) the value was 14.9%.
For `O=C1Nc2ccccc2/C1=C/C(=O)c1ccc(N2CCCCC2)cc1` the value was 79.8%.
For `CC[C@@](C)(NC(=O)[C@H](C)NC(=O)CCNC(=O)C(C)(C)NC(=O)[C@H](C)NC(=O)[C@@H]1CCCN1C(=O)[C@@](C)(CC)NC(=O)[C@H](Cc1ccccc1)NC(=O)C1CCCN1C(=O)C(C)(C)NC(=O)C1CCCN1C(=O)C(C)(C)NC(C)=O)C(=O)NCCC(=O)N[C@@H](CC(C)C)C(=O)NC(C)(C)C(=O)NCCC(=O)N[C@@H](CC(C)C)C(=O)NC(C)(C)C(=O)NC(C)(C)C(=O)N[C@@H](CC(C)C)C(=O)NCCC(=O)NCO` (stereo not given in full), the growth is -99.4% (active).
Turning to `Cc1cc(N2CCCCCC2)nc(N2CCN(CC(=O)Nc3ccc4c(ccn4Cc4ccccc4)c3)CC2)n1`, the growth is 30.8%.
Then `NC(=S)Cc1ccccc1`, with 97.3%; and `COc1cc2c(c(OC)c1)C1c3cc(OC)ccc3NC(=O)N1CC2` (stereo not given), with 49.7%; and `O=c1[nH]c(CN2CCN(c3cccc(Cl)c3)CC2)nc2cc(Cl)ccc12`, with 94.4%.
Then `O=C(O)CC1CCCCC1c1ccccc1` (stereo not given), with 97.8%; and `CCOC(=O)c1cnc2ccc(Br)cc2c1Nc1cccc(S(N)(=O)=O)c1`, with 90.8%.
For `N#C/C(C(=O)c1ccccc1)=C1/C(=O)Nc2ccccc21` the value was 106%; for `CCOC(=O)c1c[nH]n2c(=S)ncnc12`, 102%; for `COc1ccc(-c2cc(-c3ccccc3)nc(SCCCCCC(=O)NO)n2)cc1`, 78.1%.
For the molecule `COc1cc2c(cc1OCCCN1CCN(CCCOc3cc4c(cc3OC)C(=O)N3C[C@H](F)C[C@H]3C=N4)CC1)N=C[C@@H]1C[C@@H](F)CN1C2=O`, the growth is 56.6%.
For `CC1Cc2ccc(OCCN(C)C)cc2C1=O` (stereo not given), the growth was 108%.
For `NC(=O)c1c(NC(=O)COC(=O)Cc2ccccc2F)sc2c1CCC2` the value was 104%; for `COc1cc(-c2cc(-c3ccc(Nc4ncnc5cc(Cl)ccc45)cc3)nc(N3CCCCC3)n2)cc(OC)c1OC`, 99.5%.
With `Fc1ccc(NC(=S)c2ccccc2)cc1`, the growth is 102%.
As for `COc1c(B(O)O)cccc1-c1nc2ccc3[nH]ncc3c2c2c1CCC2`, the growth is 54.7%.
For the molecule `C#C[C@]1(O)CC[C@H]2[C@@H]3CC=C4c5nc(N)sc5CC[C@]4(C)[C@H]3CC[C@@]21C`, the growth is 42.4%.
For `CN(C)C(=S)Sc1ccc([N+](=O)[O-])cc1[N+](=O)[O-]` the value was 5.29% (active); for `Cn1cc(-c2noc(-c3cn(C)c4ncccc34)n2)c2cc(Cl)ccc21`, 92.8%; for `CCN(CC)c1ccc2cc(C(Nc3ccc(C)cc3)c3nnnn3C(C)(C)C)c(=O)oc2c1` (stereo not given), 98.3%.
Then `O=C(N=c1n(-c2ccccc2)nc2n1CCN2C1=NCCN1C(=O)c1ccc(Cl)cc1)c1ccc(Cl)cc1`, with 57%.
For `NNC(=O)c1ccc(C(=O)NN)cc1` the value was 112%.
In the case of `CCCCCCCCN(CCCCCCCC)CC(O)c1ccc(Cl)c(C)c1Cl` (stereo not given), the growth was 80.1%.
For `O=C1COCCN1c1ccc(NCc2cn(Cc3ccc(F)cc3)c3ccccc23)cc1` the value was 61.9%; for `COc1ccc(NCc2cn(-c3ccc(C(=O)O)cc3)nc2-c2ccc(C(=O)O)cc2)cc1C(F)(F)F`, 105%; for `CN(C)CCCNc1nc(-c2cccc(C(Cl)(Cl)Cl)c2)nc(C(Cl)(Cl)Cl)n1`, 108%.
Then `CC[C@]12C=CCN3CC[C@@]4(c5ccc(OC)cc5N(C)[C@H]4[C@@](O)(C(=O)OC)[C@@H]1OC(=O)CCC(=O)O[C@H]1CC[C@H]4[C@@H]5CCC6=CC(=O)CC[C@@H]6[C@H]5CC[C@]14C)[C@@H]32`, with 14.5% [100 µM].
Then `C=C(C)[C@@H]1CC[C@]2(COCCCN)CC[C@]3(C)[C@H](CC[C@@H]4[C@@](C)(CCCNCCCN)[C@H](C(=C)C)CC[C@]43C)[C@@H]12`, with -53.4% [100 µM] (active); and `Cc1cnc(N)nc1OCC(C)(C)CNC(=O)c1cccc(-c2ccc(S(=O)(=O)Nc3ccc4c(c3)N(C(=O)C3CC3)CCC4)cc2)c1`, with 67.6%; and `Cc1nn(-c2ccccc2)c(N2CCOCC2)c1-c1nc2ccc([N+](=O)[O-])cc2[nH]1`, with 91.5%.
For `CO[C@H]1CC[C@@]2(C)C(=CC[C@H]3[C@@H]4C[C@H](O)C[C@@]4(C)CC[C@@H]32)C1`, the growth was 36.4%.
For `CCCCOC(=O)c1c(C)[nH]c(/C=C2\N=C(c3ccc[nH]3)C=C2OC)c1C`, the growth was -1.74% (active).
For the molecule `O=C(CSc1nccc(Nc2ccc(S(=O)(=O)Nc3ccccn3)cc2)n1)c1ccc(Cl)cc1`, the growth is 99.9%.
Consider `CCCCC(CC)COC(=O)C[N+](C)(C)CCOC(c1ccccc1)c1ccccc1` (stereo not given), for which the growth was 96.2%.
As for `O=c1cc(-c2ccccc2)oc2cc(OCc3cn(Cc4ccc(F)cc4)nn3)cc(O)c12`, the growth was 94.4% [100 µM].
Regarding `CNC(=O)c1cc(Oc2cccc3nc(NC(=O)Nc4cc(C(F)(F)F)cc(C(F)(F)F)c4)ccc23)ccn1`, the growth was 71.1%.

Source of the values: PubChem BioAssay (NCI).
